Assay results as given in PubChem BioAssay (NCATS).
Several values for one entry are separate records, joined by “and”; a condition that tells them apart may be missing. Equal entries are not always repeated. Records with an inconclusive call do not appear. Entries that show only a call come without a potency. Values without a mark were called inactive. Activity calls are given as the source filed them. The call rests on the fitted dose curve; in most records, active means well fitted curve in the direction sought with a large enough effect; inconclusive means small, poorly fitted or top-dose-only effect, or another doubt; inactive means no such curve, though single readings can be large; an effect the other way counts as inactive or inconclusive.

What was measured:
[1] = molecular target: Cellular tumor antigen p53 (Homo sapiens) (UniProt P04637); experiment: Primary qHTS for small molecule compounds that upregulate eGFP-tagged delta133p53alpha (in N-terminal) cells. (AID 2060322); conditions: NCI-H358 eGFP-delta133p53alpha fluorescence, 24 h; activation: active compounds read high; further: nearly all actives have a fitted effect of over 75% in size; further: potency means the concentration at half of the fitted maximal effect;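 on activation: cells pre-induced with doxycycline then dosed without doxycycline; series mostly up to about 56 µM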
Cellular tumor antigen p53 (Homo sapiens), sequence (P04637 whole entry, looked up): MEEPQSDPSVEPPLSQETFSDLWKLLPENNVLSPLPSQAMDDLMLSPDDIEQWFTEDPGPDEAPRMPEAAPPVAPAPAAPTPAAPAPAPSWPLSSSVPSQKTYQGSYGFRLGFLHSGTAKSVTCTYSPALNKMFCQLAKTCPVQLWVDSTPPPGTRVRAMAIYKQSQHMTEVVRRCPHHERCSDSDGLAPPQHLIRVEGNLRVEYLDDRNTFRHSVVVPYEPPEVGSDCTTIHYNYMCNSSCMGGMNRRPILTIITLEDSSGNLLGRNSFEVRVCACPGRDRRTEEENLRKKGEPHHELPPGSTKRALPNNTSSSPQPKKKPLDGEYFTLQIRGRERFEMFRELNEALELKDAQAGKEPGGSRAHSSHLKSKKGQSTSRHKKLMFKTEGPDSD
Summary of the method: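 NCI-H358 cells pre-induced 24 h with 10 ng/ml doxycycline for eGFP-delta133p53alpha, plated dox-free and exposed 24 h at 37C to titrated compounds. Fixed, Hoechst-stained; gated GFP peak intensity by laser scanning cytometry, normalized to DMSO (0%) and 57.5 uM 5-azacytidine (100%).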

[2] = molecular target: Aldehyde dehydrogenase, mitochondrial (Homo sapiens) (UniProt P05091); experiment: qHTS for Inhibitors of the Aldehyde Dehydrogenase Family (ALDH2) Primary screen (AID 2061308); further: nearly all actives have a fitted effect of over 55% in size
[3] = molecular target: Retinaldehyde dehydrogenase 3 (Homo sapiens) (UniProt P47895); experiment: qHTS for Inhibitors of the Aldehyde Dehydrogenase Family (ALDH1A3) Primary screen (AID 2061315)

## CC1CCC2(C=O)C(CO)=CCCC2C1(C)CC(=O)O (configuration not stated)
[1]
  activation: -0.763%
[2]
  Potency: inactive
[3]
  Potency: inactive

## COc1cc(/C=C/C(=O)O[C@@H]2C[C@@](O)(C(=O)O)C[C@@H](O)[C@@H]2O)ccc1O
[1]
  activation: -1.53%
[2]
  Potency: inactive
[3]
  Potency: inactive

## C/C=C/C=C/[C@@H]1O[C@](O)([C@H](CC)C(=O)NC/C=C/C=C(\C)[C@@H](OC)[C@@H](C)C2OC(/C=C/C=C/C=C(\C)C(=O)c3c(O)cc[nH]c3=O)[C@H](O)[C@@H]2O)[C@H](O)[C@H](O)C1(C)C (some centres not stated)
[1]
  activation: -1.79%
[2]
  Potency: inactive
[3]
  Potency: inactive

## CC(=O)OC1CC(O)(C(C)C)C2C(OC(=O)c3ccc(O)cc3)C=C(C)C(=O)CC12C (configuration not stated)
[1]
  activation: 29.8%
[2]
  Potency: inactive
[3]
  Potency: inactive

## O=C(NOC[C@H](O)CO)c1ccc(F)c(F)c1Nc1ccc(I)cc1F
[1]
  activation: 8.59%
[2]
  Potency: inactive
[3]
  Potency: inactive

## CC(=O)OC1C(O)C(C)(O)C(/C=C/C(=O)O)C2(C)CCCC(C)(C)C12 (configuration not stated)
[1]
  activation: -17.6%
[2]
  Potency: inactive
[3]
  Potency: inactive

## CC(C)CC(=O)O[C@@H]1O[C@H](CO)[C@@H](O[C@H]2O[C@H](C)[C@@H](N[C@H]3C=C(CO)[C@@H](O[C@H]4O[C@H](CO)[C@@H](O[C@H]5O[C@H](CO)[C@@H](O[C@H]6O[C@H](CO)[C@@H](O)[C@H](O)[C@H]6O)[C@H](O)[C@H]5O)[C@H](O)[C@H]4O)[C@H](O)[C@H]3O)[C@H](O)[C@H]2O)[C@H](O)[C@H]1O
[1]
  activation: -13.7%
[2]
  Potency: inactive
[3]
  Potency: inactive

## CC1CCCC2OC2C(=O)c2c(O)cc(O)cc2CC(=O)O1 (configuration not stated)
[1]
  activation: 16%
[2]
  Potency: inactive
[3]
  Potency: inactive

## COc1ccc(C2(CNC(=O)[C@](C)(Cc3c[nH]c4ccccc34)NC(=O)Nc3ccc([N+](=O)[O-])cc3)CCCCC2)nc1
[1]
  activation: 12.9%
[2]
  Potency: inactive
[3]
  Potency: inactive

## C[C@]12C=C[C@@]3(CCC4[C@](C)(CO)CCC[C@@]4(C)C3CC1)C2 (some centres not stated)
[1]
  activation: -5.36%
[2]
  Potency: inactive
[3]
  Potency: inactive

## N#C/C(=C1\Nc2ccccc2S1)c1ccnc(NCCc2cccnc2)n1
[1]
  Potency: 19 µM (active)
[2]
  Potency: inactive
[3]
  Potency: inactive

## CC1CC(O)C2(OC1=O)OC1C(O)C3C4CCC5CC(OC6OC(CO)C(O)C(O)C6OC6OC(C)C(O)C(O)C6O)CCC5(C)C4CCC3(C)C1C2C (configuration not stated)
[1]
  activation: -0.893%
[2]
  Potency: inactive
[3]
  Potency: inactive

## CC(=O)OC[C@]1(O)[C@H]2[C@H](OC(=O)CC(C)C)OC=C(CO[C@@H]3O[C@H](CO)[C@@H](O)[C@H](O)[C@H]3O)[C@H]2C[C@@H]1O
[1]
  activation: -1.79%
[2]
  Potency: inactive
[3]
  Potency: inactive

## C[C@@H]1O[C@@H](O[C@H]2[C@H](OC(=O)C34CCC5(C)C(=CCC6C7(C)CC(O)C(O[C@@H]8O[C@H](C(=O)O)[C@@H](O)[C@H](O)[C@H]8O)C(C)(C(=O)O)C7CCC65C)C3CC(C)(C)CC4O)O[C@H](C)[C@@H](O)[C@@H]2O)[C@H](O)[C@@H](O[C@@H]2OC[C@](O)(CO)[C@H]2O[C@@H]2O[C@H](CO)[C@@H](O)[C@H](O)[C@H]2O)[C@H]1O (some centres not stated)
[1]
  activation: 8.4%
[2]
  activity change, negative = inhibition: 0.837% [at 11.2 µM]
[3]
  activity change, negative = inhibition: 5.31% [at 11.2 µM]

## CC(=O)O[C@@H]1[C@H](OC(C)=O)C[C@@]2(C)C(CC[C@@H](C)[C@]23Cc2c(O)cc4c(c2O3)CN([C@@H](CCC(=O)O)C(=O)O)C4=O)C1(C)C (some centres not stated)
[1]
  activation: -9.92%
[2]
  Potency: inactive
[3]
  Potency: inactive

## C/C(=C\C(=O)C(C)C1CCC2C3=C(CCC21C)C1(C)CCC(=O)C(C)(C)C1(O)CC3)C(C)(C)O (configuration not stated)
[1]
  activation: -16.8%
[2]
  Potency: inactive
[3]
  Potency: inactive

## COC(=O)C(CC1(OC(=O)C(C)C)c2ccccc2N2C(=O)C(C)(C)N(O)C21)n1cnc2ccccc2c1=O (configuration not stated)
[1]
  activation: 3.05%
[2]
  Potency: inactive
[3]
  Potency: inactive

## C=C(C)[C@@H]1CC[C@](C)(O)[C@@H](OC(=O)c2ccccc2)C1
[1]
  activation: -15.2%
[2]
  Potency: inactive
[3]
  Potency: inactive

## H-DPPDPDRFYGMM-NH2
[1]
  activation: -11%
[2]
  Potency: inactive
[3]
  Potency: inactive

## C=C1CC23CC(=O)C4C(CO)(CO)CCCC4(C)C2CCC1C3 (configuration not stated)
[1]
  activation: -3.05%
[2]
  Potency: inactive
[3]
  Potency: inactive

## C=CCC1=C[C@]2(OC)[C@H](C)[C@@H](c3ccc4c(c3)OCO4)O[C@]2(OC)CC1=O
[1]
  activation: 1.53%
[2]
  Potency: inactive
[3]
  Potency: inactive

## CC(=O)OC1C(C)C2C(OC3OC(CO)C(O)C(O)C3O)OC=C(C(=O)O)C2C1OC(=O)c1ccccc1 (configuration not stated)
[1]
  activation: 5.34%
[2]
  Potency: inactive
[3]
  Potency: inactive

## CC1=CCC(C(C)(C)O[C@@H]2O[C@H](CO[C@@H]3O[C@@H](C)[C@H](O)[C@@H](O)[C@H]3O)[C@@H](O)[C@H](O)[C@H]2O)CC1 (some centres not stated)
[1]
  activation: -6.11%
[2]
  Potency: inactive
[3]
  Potency: inactive

## CC[C@]1(O)CC2CN(CCc3c([nH]c4ccccc34)[C@@](C(=O)OC)(c3cc4c(cc3OC)N(C=O)[C@H]3[C@@](O)(C(=O)OC)[C@H](OC(C)=O)[C@]5(CC)C=CCN6CC[C@]43[C@@H]65)C2)C1 (some centres not stated)
[1]
  activation: -0.333%
[2]
  Potency: inactive
[3]
  Potency: inactive

## CC(C)=CCC[C@](C)(O[C@@H]1O[C@H](CO)[C@@H](O)[C@H](O)[C@H]1O)[C@H]1CC[C@]2(C)[C@@H]1[C@H](O)CC1[C@@]3(C)CC[C@H](O)C(C)(C)C3[C@@H](O[C@@H]3O[C@H](CO)[C@@H](O)[C@H](O)[C@H]3O)C[C@]12C (some centres not stated)
[1]
  activation: 15.3%
[2]
  Potency: inactive
[3]
  Potency: inactive

## CC1(C)CC[C@]2(C(=O)O)CC[C@]3(C)C(=CCC4[C@@]5(C)C[C@H](O)[C@H](O[C@@H]6OC[C@H](O)[C@H](O)[C@H]6O)[C@@](C)(CO)C5CC[C@]43C)[C@@H]2C1 (some centres not stated)
[1]
  activation: -9.16%
[2]
  Potency: inactive
[3]
  Potency: inactive

## C=C1CCCC2(C)CCC(C(C)(C)OC3OC(C)C(O)C(O)C3OC(=O)/C(C)=C\C)CC12 (configuration not stated)
[1]
  activation: -19.8%
[2]
  Potency: inactive
[3]
  Potency: inactive

## COc1cc2c(cc1OC)N1C(=O)C[C@@]34C=CC[N@+]5([O-])CC[C@H]2[C@H](CC3)[C@@]145
[1]
  activation: 5.36%
[2]
  Potency: inactive
[3]
  Potency: inactive

## CC1OC(OC2C(C)OC(OC3C(OC(=O)/C=C/c4ccc(O)cc4)C(CO)OC(OC4(COC(=O)/C=C/c5ccc(O)cc5)OC(CO)C(O)C4O)C3OC3OCC(O)(CO)C3O)C(O)C2O)C(O)C(O)C1O (configuration not stated)
[1]
  activation: 14.5%
[2]
  Potency: inactive
[3]
  Potency: inactive

## CC(C)CCNC(=O)[C@H](CC(C)C)NC(=O)[C@H]1O[C@@H]1C(=O)O
[1]
  activation: -9%
[2]
  Potency: inactive
[3]
  Potency: inactive

## COc1cc(C(CO)CO[C@@H]2O[C@H](CO)[C@@H](O)[C@H](O)[C@H]2O)ccc1O (some centres not stated)
[1]
  activation: -11.5%
[2]
  Potency: inactive
[3]
  Potency: inactive

## COC1=CC(=O)C=C(C)C12Oc1c(Cl)c(OC)cc(OC)c1C2=O (configuration not stated)
[1]
  activation: 1.53%
[2]
  Potency: inactive
[3]
  Potency: inactive

## COc1ccc(CN2CCN(C(c3ccc(F)cc3)c3ccc(F)cc3)CC2)c(OC)c1OC
[1]
  activation: -1.69% and -6.68%
[2]
  Potency: inactive
[3]
  Potency: inactive

## CC1=C2[C@@H]([C@H](C)CC[C@H]2/C=C(\C)C(=O)O)[C@H](O)C1
[1]
  activation: -10.7%
[2]
  Potency: inactive
[3]
  Potency: inactive

## COc1cccc(-c2cn(-c3ccc(CCN4CCC(O)CC4)cc3)c3ncnc(N)c23)c1
[1]
  Potency: 6.01 µM (active)
[2]
  Potency: inactive
[3]
  Potency: inactive

## C/C1=C/CCC2=CC(OC2=O)C(C)(C)/C=C/C1=O (configuration not stated)
[1]
  Potency: 4.26 µM (active)
[2]
  Potency: inactive
[3]
  Potency: inactive

## COC(=O)[C@@]1(C)CC[C@]2(C(=O)O[C@@H]3O[C@H](CO)[C@@H](O)[C@H](O)[C@H]3O)CC[C@]3(C)C(=CCC4[C@@]5(C)CC[C@H](O[C@@H]6O[C@H](C(=O)O)[C@@H](O)[C@H](O)[C@H]6O)C(C)(C)C5CC[C@]43C)[C@@H]2C1 (some centres not stated)
[1]
  activation: -16.8%
[2]
  Potency: inactive
[3]
  Potency: inactive

## COc1cc2c(cc1O)[C@H](c1ccc(O[C@@H]3O[C@H](CO)[C@@H](O)[C@H](O)[C@H]3O)c(OC)c1)[C@@H](CO)[C@](O)(CO)C2
[1]
  activation: -15.3%
[2]
  Potency: inactive
[3]
  Potency: inactive

## CC1(CO)CCCC2(C)C1C(OC(=O)c1ccccc1)C=C1C(=O)OCC12O (configuration not stated)
[1]
  Potency: 20.9 µM (active)
[2]
  Potency: inactive
[3]
  Potency: inactive

## COC1CC(=O)C23C(=O)NC(CC(C)C)C2C(C)C(C)=CC3/C=C(\C)CCC(O)C1O (configuration not stated)
[1]
  activation: 23.7%
[2]
  Potency: inactive
[3]
  Potency: inactive

## C=CCc1ccc(O[C@@H]2O[C@H](CO)[C@@H](O)[C@H](O)[C@H]2O)c(O[C@@H]2O[C@H](CO)[C@@H](O)[C@H](O)[C@H]2O)c1
[1]
  activation: -13.7%
[2]
  Potency: inactive
[3]
  Potency: inactive

## O=C(N[C@@H]1CCCc2c1cnn2-c1ccc(F)cc1F)c1ccccn1
[1]
  activation: 12.3%
[2]
  Potency: inactive
[3]
  Potency: inactive

## CC(O)CO[C@@H]1O[C@H](CO)[C@@H](O)[C@H](O)[C@H]1O (some centres not stated)
[1]
  activation: -4.58%
[2]
  Potency: inactive
[3]
  Potency: inactive

## C=C(CCO[C@@H]1O[C@H](CO)[C@@H](O)[C@H](O)[C@H]1O)C(=O)O
[1]
  activation: -22.3%
[2]
  Potency: inactive
[3]
  Potency: inactive

## C[C@@H](CC[C@@H]1[C@@]2(C)CCCC(C)(C)C2CC[C@@]1(C)O)CC(=O)O (some centres not stated)
[1]
  activation: -12.2%
[2]
  Potency: inactive
[3]
  Potency: inactive

## CC(=O)NC(C(=O)OC1CCC(C)(C)C2CC=C3C(=O)OCC3C12C)C(C)C (configuration not stated)
[1]
  activation: 9.16%
[2]
  Potency: inactive
[3]
  Potency: inactive

## Cc1ccc(C)c(NS(=O)(=O)c2cc(C(=O)Nc3ccccc3-c3ccccc3)ccc2C)c1
[1]
  activation: 1.67%
[2]
  Potency: inactive
[3]
  Potency: inactive

## CCCN(CCc1ccsc1)C1CCc2c(O)cccc2C1 (configuration not stated)
[1]
  activation: 2.68%
[2]
  Potency: inactive
[3]
  Potency: inactive

## CC(=O)/C=C/C1(O)C(C)=CC(=O)CC1(C)C (configuration not stated)
[1]
  activation: 14.3%
[2]
  Potency: inactive
[3]
  Potency: inactive
